# Columns and labels:
# [1] = target: Rho-associated protein kinase 1 (Homo sapiens) (UniProt Q13464); conditions: at 1 µM;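 further: reported values are mean percent inhibition of ROCK1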
# [2] = target: Rho-associated protein kinase 2 (Homo sapiens) (UniProt O75116); conditions: at 0.1 µM
# [3] = target: Rho-associated protein kinase 2 (Homo sapiens) (UniProt O75116); conditions: at 1 µM
# [4] = target: Ribosomal protein S6 kinase alpha-1 (Homo sapiens) (UniProt Q15418); conditions: at 0.1 µM
# [5] = target: Ribosomal protein S6 kinase alpha-1 (Homo sapiens) (UniProt Q15418); conditions: at 1 µM
# [6] = target: Ribosomal protein S6 kinase alpha-3 (Homo sapiens) (UniProt P51812); conditions: at 0.1 µM
# [7] = target: Ribosomal protein S6 kinase alpha-3 (Homo sapiens) (UniProt P51812); conditions: at 1 µM
# [8] = target: Ribosomal protein S6 kinase alpha-2 (Homo sapiens) (UniProt Q15349); conditions: at 0.1 µM
# [9] = target: Ribosomal protein S6 kinase alpha-2 (Homo sapiens) (UniProt Q15349); conditions: at 1 µM
# [10] = target: Ribosomal protein S6 kinase alpha-6 (Homo sapiens) (UniProt Q9UK32); conditions: at 0.1 µM
# [11] = target: Ribosomal protein S6 kinase alpha-6 (Homo sapiens) (UniProt Q9UK32); conditions: at 1 µM
# [12] = target: T1, Serine/threonine-protein kinase Sgk1 (Homo sapiens) (UniProt O00141); conditions: at 0.1 µM
# T1 sequence (whole entry): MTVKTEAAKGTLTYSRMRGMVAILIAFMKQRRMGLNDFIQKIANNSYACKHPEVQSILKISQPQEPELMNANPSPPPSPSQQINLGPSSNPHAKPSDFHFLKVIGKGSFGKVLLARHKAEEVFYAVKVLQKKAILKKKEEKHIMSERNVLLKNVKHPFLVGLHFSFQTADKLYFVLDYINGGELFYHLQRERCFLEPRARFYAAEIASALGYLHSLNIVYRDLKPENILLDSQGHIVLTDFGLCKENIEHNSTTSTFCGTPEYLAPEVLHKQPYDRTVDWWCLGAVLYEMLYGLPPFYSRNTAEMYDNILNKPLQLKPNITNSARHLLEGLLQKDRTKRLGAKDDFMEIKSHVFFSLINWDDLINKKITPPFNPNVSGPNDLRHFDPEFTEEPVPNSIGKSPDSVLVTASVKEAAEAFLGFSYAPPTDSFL
# [13] = target: T1, Serine/threonine-protein kinase Sgk1 (Homo sapiens); conditions: at 1 µM
# [14] = target: T2, Serine/threonine-protein kinase Sgk2 (Homo sapiens) (UniProt Q9HBY8); conditions: at 0.1 µM
# T2 sequence (whole entry): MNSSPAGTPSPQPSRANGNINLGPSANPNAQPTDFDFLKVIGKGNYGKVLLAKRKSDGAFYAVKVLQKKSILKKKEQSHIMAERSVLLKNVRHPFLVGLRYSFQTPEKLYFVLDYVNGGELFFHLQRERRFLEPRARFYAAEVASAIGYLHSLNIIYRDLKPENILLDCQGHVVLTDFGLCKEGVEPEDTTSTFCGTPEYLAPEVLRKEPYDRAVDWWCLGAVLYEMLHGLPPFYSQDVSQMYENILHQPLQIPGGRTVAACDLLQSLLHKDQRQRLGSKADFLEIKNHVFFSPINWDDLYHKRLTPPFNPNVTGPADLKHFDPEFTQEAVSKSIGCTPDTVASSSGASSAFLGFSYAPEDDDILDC
# [15] = target: T2, Serine/threonine-protein kinase Sgk2 (Homo sapiens); conditions: at 1 µM
# [16] = target: T3, Serine/threonine-protein kinase Sgk3 (Homo sapiens) (UniProt Q96BR1); conditions: at 0.1 µM
# T3 sequence (whole entry): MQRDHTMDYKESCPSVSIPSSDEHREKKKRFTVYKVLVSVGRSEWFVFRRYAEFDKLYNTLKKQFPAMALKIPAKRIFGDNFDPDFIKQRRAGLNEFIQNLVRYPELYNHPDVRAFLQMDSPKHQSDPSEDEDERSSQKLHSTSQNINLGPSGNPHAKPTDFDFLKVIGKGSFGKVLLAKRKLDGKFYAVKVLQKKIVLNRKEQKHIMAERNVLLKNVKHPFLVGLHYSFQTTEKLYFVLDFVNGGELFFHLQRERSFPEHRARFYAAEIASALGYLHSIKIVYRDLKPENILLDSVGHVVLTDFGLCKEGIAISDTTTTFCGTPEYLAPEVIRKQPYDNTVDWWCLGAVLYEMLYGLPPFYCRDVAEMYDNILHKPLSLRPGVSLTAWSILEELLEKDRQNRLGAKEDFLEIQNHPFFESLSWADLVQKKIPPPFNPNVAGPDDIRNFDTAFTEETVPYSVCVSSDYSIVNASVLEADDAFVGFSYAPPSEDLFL
# [17] = target: T3, Serine/threonine-protein kinase Sgk3 (Homo sapiens); conditions: at 1 µM
# [18] = target: 5'-AMP-activated protein kinase catalytic subunit alpha-1 (Homo sapiens) (UniProt Q13131); conditions: at 0.1 µM
# [19] = target: 5'-AMP-activated protein kinase catalytic subunit alpha-1 (Homo sapiens) (UniProt Q13131); conditions: at 1 µM
# [20] = target: 5'-AMP-activated protein kinase catalytic subunit alpha-2 (Homo sapiens) (UniProt P54646); conditions: at 0.1 µM;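 further: mean inhibition measured on the AMPK complex of alpha2, beta1 and gamma1 subunits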
# Chain of Ribosomal protein S6 kinase alpha-1 (Homo sapiens) (Q15418 whole entry): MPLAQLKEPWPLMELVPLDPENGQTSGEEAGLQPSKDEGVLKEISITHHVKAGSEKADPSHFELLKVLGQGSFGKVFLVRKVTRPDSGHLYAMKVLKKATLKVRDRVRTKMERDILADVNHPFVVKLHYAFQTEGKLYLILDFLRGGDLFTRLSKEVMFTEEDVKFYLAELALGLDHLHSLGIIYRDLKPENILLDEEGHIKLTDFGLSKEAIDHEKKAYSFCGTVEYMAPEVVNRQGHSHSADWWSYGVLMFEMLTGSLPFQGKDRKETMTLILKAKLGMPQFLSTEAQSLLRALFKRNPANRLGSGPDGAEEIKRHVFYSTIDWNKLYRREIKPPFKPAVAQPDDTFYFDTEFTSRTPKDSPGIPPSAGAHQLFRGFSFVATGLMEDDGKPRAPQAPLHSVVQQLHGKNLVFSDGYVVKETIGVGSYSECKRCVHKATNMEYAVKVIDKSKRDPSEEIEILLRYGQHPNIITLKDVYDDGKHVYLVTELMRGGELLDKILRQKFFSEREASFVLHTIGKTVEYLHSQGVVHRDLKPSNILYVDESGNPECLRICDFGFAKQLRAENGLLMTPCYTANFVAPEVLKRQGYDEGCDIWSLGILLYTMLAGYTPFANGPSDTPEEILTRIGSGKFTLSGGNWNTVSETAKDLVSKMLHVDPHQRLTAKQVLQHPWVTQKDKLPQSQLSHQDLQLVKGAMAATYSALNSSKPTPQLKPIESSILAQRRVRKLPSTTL
# Chain of Ribosomal protein S6 kinase alpha-6 (Homo sapiens) (Q9UK32 whole entry): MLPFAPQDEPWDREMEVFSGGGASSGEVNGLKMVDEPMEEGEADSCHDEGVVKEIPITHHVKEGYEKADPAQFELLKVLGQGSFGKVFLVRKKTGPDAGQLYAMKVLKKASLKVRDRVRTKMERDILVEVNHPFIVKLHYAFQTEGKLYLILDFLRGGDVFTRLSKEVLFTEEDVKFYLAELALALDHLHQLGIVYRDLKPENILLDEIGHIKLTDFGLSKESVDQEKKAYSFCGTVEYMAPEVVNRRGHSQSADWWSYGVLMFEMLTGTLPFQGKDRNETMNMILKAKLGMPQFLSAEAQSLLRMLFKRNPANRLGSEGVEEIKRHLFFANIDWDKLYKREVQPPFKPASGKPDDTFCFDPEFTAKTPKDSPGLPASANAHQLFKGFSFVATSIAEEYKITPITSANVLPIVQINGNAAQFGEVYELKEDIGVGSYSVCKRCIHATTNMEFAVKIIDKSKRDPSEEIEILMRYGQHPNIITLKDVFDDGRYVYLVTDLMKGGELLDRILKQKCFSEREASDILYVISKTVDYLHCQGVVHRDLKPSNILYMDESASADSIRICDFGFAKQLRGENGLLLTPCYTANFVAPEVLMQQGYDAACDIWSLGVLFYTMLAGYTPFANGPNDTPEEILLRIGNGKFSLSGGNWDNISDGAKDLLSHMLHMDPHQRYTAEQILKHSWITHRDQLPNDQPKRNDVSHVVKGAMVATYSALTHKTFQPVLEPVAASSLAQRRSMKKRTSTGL
# Chain of Rho-associated protein kinase 2 (Homo sapiens) (O75116 whole entry, looked up): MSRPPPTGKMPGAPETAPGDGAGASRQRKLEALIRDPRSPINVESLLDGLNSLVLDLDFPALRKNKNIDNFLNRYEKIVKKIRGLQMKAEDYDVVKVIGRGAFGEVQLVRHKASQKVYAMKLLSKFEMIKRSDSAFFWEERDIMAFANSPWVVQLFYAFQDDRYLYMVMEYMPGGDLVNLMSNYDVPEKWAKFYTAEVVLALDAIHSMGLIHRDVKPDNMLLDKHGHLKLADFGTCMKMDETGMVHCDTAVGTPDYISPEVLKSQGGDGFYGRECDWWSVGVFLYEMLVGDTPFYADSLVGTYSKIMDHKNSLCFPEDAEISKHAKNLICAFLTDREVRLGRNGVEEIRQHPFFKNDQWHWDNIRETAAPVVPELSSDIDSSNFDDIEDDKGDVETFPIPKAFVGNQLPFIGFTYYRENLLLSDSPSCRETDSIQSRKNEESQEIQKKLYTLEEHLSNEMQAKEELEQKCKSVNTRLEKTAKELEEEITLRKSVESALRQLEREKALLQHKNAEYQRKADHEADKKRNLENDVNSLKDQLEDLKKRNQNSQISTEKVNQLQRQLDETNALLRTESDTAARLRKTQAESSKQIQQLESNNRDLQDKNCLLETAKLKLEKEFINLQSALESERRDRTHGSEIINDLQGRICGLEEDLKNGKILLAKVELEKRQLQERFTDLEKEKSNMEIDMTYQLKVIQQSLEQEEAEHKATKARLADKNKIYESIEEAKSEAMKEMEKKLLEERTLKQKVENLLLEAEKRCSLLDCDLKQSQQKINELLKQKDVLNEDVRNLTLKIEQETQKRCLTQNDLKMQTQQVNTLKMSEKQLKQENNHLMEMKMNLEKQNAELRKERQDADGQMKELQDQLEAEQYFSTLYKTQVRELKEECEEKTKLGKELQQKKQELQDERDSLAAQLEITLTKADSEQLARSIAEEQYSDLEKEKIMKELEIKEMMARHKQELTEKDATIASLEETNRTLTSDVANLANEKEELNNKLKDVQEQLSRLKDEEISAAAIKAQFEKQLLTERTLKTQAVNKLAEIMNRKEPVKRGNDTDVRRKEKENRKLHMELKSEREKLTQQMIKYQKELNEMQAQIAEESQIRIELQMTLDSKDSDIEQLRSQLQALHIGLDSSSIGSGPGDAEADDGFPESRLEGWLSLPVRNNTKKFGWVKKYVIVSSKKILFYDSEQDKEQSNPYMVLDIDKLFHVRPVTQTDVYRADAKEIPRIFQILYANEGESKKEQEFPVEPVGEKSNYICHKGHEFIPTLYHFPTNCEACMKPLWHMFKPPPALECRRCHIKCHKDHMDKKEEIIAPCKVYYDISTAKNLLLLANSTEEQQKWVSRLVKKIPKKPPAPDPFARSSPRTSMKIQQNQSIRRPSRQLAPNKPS
# Chain of 5'-AMP-activated protein kinase catalytic subunit alpha-1 (Homo sapiens) (Q13131 whole entry, looked up): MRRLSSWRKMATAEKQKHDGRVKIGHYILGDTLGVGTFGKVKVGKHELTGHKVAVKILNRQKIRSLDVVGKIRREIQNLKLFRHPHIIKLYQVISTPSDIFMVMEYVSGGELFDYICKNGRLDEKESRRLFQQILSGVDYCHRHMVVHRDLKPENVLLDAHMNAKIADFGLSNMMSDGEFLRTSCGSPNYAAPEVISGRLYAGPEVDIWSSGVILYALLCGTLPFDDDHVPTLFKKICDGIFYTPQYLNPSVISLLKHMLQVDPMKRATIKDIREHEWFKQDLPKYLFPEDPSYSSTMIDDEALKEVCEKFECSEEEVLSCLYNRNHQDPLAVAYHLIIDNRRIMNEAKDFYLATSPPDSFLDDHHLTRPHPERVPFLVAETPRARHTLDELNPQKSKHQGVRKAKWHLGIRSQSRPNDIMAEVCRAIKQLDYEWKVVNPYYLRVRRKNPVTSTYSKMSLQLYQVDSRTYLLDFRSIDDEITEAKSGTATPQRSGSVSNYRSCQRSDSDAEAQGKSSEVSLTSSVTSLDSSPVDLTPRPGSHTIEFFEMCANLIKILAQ
# Chain of Rho-associated protein kinase 1 (Homo sapiens) (Q13464 2-1354 limits assumed): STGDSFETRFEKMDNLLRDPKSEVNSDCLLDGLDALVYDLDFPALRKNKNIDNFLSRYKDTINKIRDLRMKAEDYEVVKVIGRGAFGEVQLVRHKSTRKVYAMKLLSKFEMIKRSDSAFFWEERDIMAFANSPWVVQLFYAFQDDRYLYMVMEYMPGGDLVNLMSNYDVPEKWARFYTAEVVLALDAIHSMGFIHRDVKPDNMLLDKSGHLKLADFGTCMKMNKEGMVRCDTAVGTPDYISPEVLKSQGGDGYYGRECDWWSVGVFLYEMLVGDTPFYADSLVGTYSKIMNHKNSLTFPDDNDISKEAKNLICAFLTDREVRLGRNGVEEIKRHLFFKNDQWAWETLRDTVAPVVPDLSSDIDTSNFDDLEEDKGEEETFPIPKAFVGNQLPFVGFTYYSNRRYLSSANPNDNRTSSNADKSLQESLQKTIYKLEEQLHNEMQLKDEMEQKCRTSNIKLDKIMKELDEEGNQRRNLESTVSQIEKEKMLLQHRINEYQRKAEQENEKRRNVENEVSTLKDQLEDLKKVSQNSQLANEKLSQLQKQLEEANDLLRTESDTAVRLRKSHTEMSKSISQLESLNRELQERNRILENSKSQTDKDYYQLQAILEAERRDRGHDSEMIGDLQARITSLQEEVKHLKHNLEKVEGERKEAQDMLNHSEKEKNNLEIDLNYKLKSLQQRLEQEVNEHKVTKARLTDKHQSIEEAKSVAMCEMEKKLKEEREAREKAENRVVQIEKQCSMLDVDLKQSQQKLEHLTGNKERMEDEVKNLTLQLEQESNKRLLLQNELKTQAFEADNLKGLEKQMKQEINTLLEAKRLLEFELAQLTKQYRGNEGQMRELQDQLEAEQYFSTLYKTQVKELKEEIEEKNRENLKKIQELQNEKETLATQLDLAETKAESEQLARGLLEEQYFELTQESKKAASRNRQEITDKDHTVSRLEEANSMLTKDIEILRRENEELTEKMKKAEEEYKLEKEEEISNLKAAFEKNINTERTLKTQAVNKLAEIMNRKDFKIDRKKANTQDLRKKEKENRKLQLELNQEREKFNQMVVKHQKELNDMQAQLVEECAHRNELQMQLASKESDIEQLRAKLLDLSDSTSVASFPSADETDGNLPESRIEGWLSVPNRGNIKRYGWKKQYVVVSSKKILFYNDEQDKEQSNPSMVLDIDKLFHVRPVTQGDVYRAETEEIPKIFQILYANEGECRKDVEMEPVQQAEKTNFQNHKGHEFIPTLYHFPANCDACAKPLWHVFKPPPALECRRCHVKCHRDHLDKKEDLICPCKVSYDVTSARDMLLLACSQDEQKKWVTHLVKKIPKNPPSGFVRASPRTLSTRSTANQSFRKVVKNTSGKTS
Structure (SMILES),inhibition [1],inhibition [2],inhibition [3],inhibition [4],inhibition [5],inhibition [6],inhibition [7],inhibition [8],inhibition [9],inhibition [10],inhibition [11],inhibition [12],inhibition [13],inhibition [14],inhibition [15],inhibition [16],inhibition [17],inhibition [18],inhibition [19],inhibition [20]
COc1ccc(C2=C(N3CCc4ccccc43)C(=O)NC2=O)cc1,1.57%,2.97%,3.17%,2.46%,4.09%,0.95%,1.69%,2.16%,3.86%,2.62%,4.12%,5.57%,2.06%,-2.15%,-5.83%,4.38%,1.94%,4.29%,5.67%,1.73%
NS(=O)(=O)c1ccc(N/N=C2\C(=O)Nc3ccc(C(=O)NCCCn4ccnc4)cc32)cc1,8.77%,5.67%,25.4%,2.58%,7.85%,2.08%,9.61%,3.97%,12.8%,3.05%,13%,5.02%,14.6%,2.07%,7.54%,3.25%,6.44%,18%,64.4%,5.78%
COc1cc(Nc2ncc3c(C)nc(-c4cccc(C(F)(F)F)c4)n3n2)cc(OC)c1OC,2.39%,2.6%,8.14%,5.19%,26.7%,5.91%,31.8%,7.09%,37.1%,5.57%,29.1%,3.85%,8.66%,-1.55%,6.37%,5.08%,8.49%,6.54%,39.2%,5.38%
O=C1NC(=O)C(c2cccc(Cl)c2)=C1Nc1ccc(Cl)c(C(=O)O)c1,0.78%,1.95%,4.98%,1.51%,2.92%,1.25%,1.6%,1.79%,1.6%,1.24%,3.09%,3.35%,8.21%,0.84%,3.07%,2.77%,4.64%,3.69%,3.89%,-0.69%
FC(F)(F)c1cccc(Nc2nccc(-c3cnn4nc(-c5ccccc5)ccc34)n2)c1,0.48%,1.21%,0.98%,1.01%,1.56%,1.05%,1.35%,1.39%,2.04%,1.3%,0.82%,2.37%,2.67%,1.96%,1.95%,2.7%,1.72%,1.9%,1.87%,-0.41%
CN(C)c1ccc2c(c1)/C(=C/Nc1ccc(S(N)(=O)=O)cc1)C(=O)N2,5.77%,5.46%,13.3%,1.57%,11.6%,2.82%,14.7%,5.18%,25.9%,4.28%,20.9%,2.27%,5.38%,0.91%,-1.11%,1.07%,-1.85%,10.2%,44.5%,7.02%
COc1cc2ncn(-c3cc(OCCc4ccccc4)c(C(N)=O)s3)c2cc1OC,0.3%,0.94%,-1.5%,0.33%,-0.89%,0.83%,0.32%,1.71%,1.86%,1.48%,2.25%,0.21%,3.41%,-0.42%,-1.95%,2.58%,2.59%,2.79%,4.42%,1.45%
COc1cc(N2CCN(C(C)C)CC2)ccc1Nc1nc(Nc2ccc(F)cc2C(=O)NC[C@@H](O)CO)c2cc[nH]c2n1,2.04%,4.24%,8.05%,3.27%,12.1%,2.71%,7.3%,3.45%,5.13%,2.51%,8.27%,4.42%,7.18%,2.67%,4.33%,2.59%,6.24%,4.23%,5.78%,2.37%
C/C(Nc1ccc(S(N)(=O)=O)cc1)=C1/C(=O)Nc2ccccc21,5.13%,2.95%,9.54%,1.62%,14.5%,1.49%,14.6%,2.22%,23.4%,2.94%,20.7%,5.32%,18.4%,1.82%,2.83%,0.76%,2.1%,1.16%,9.79%,3.01%
NC(=O)Cc1ccccc1Oc1nccc(-c2c(-c3ccc(F)cc3)ncn2C2CCNCC2)n1,1.73%,-0.06%,0.19%,1.2%,0.63%,0.99%,1.35%,1.2%,3.57%,1.6%,2.01%,-0.43%,0.48%,1.13%,0.76%,0.96%,0.86%,2.61%,1.44%,1.24%
O=C(Nc1n[nH]c2nc(-c3ccco3)ccc12)C1CC1,3.74%,1.89%,3%,0.92%,0.86%,-0.05%,0.78%,0.54%,1.46%,0.59%,0.71%,2.03%,0.33%,0.71%,0.28%,-0.55%,1.28%,-0.2%,1.85%,1.32%

# Reference: ChEMBL document CHEMBL1961873, “Compounds: GSK PKIS; Assays: Nanosyn kinase panel” (2012)
